# Records with an inconclusive call do not appear. A call without a number means that no potency is given here. A number with no mark means an inactive call. The source made the active and inactive calls. Calls follow the shape of the dose curve; as a rule, active = well fitted cell-killing curve with a large enough effect in the repeat runs; inconclusive = weak or mixed curves, or effect the other way; inactive = flat fitted curve, though single readings scatter.
# Test: qHTS assay to identify small molecule antagonists of the constitutive androstane receptor (CAR) signaling pathway - cell viability counter screen (AID 1224837); also: nearly all actives have a fitted effect of over 45% in size
# Conditions: HepG2-CYP2B6-hCAR viability, CellTiter-Fluor, 23 h, co-treated with 50 nM CITCO; series mostly up to 92.4 µM
# Description: National Center for Advancing Translational Sciences [NCATS]
# NIH Chemical Genomics Center [NCGC]
# U.S. Environmental Protection Agency [EPA]
# National Institutes of Environmental Health Sciences [NIEHS]
# National Toxicology Program [NTP]
# U.S. Food and Drug Administration [FDA]
# The constitutive androstane receptor (CAR) is a nuclear receptor which regulates multiple drug metabolizing enzymes (DMEs) and transporters. Activating CAR will generally increase the transcription and subsequent translation of CYP2B6 and CYP3A4. These two DMEs represent about 50% of the drug metabolizing potential in the body. When CAR is deactivated, the metabolizing potential in the body will decrease, subsequently increasing the toxicity in the body or lowering the therapeutic potential of a pro-drug. Recently, there have also been studies performed indicating CARs role in energy metabolism and cancer therapy. Therefore, inhibiting CARs activity could have a potential effect on diabetes and cancer. Identifying environmental toxins and compounds which modulate CAR, through the use of the Tox21 10K compound collection, will be an important step in determining the toxicity and potential therapeutic effects these factors will have on the human body. To differentiate true CAR antagonists from cytotoxic substances, the assay is multiplexed with a cell viability assay.
# Tox21 Assay Protocol Summary:
# A double-stable (hCAR and CYP2B6-2.2kb) transfected cell line, derived from human hepatoma (HepG2) cells, was utilized for the duration of the quantitative high-throughput screens. The HepG2-CYP2B6-hCAR cells were dispensed at 2500 cells/4 uL/well in 1536-well white solid bottom plates using a Multidrop Combi. After the assay plates were incubated at 37 C/5% CO2 for 4 hrs, 23 nL of compounds at 15 concentrations (from 5-48 columns) or positive control (from 1 to 4 columns) were transferred to the assay plates using a Pintool station. One uL of CITCO (final concentration = 50 nM) was added, using a Flying Reagent Dispenser, inside each well. After a 23 hr incubation period at 37 C/5% CO2, 1 uL of CellTiter-Fluor reagent was added into each well of the assay plates using a Flying Reagent Dispenser. The fluorescence intensity in the plates was then measured using a ViewLux plate reader.
# Potency is read from the fitted curve at half-maximal effect.
Structure (SMILES),Potency,"activity change, negative = cytotoxicity"
CC(=O)c1cccnc1,inactive,–
NC(=O)c1ccccc1C(N)=O,inactive,–
SCCOCCOCCS,inactive,–
O=C(O)c1cccnc1Nc1cccc(C(F)(F)F)c1,inactive,–
CCCCCCCCCCCCSCCOCCO,inactive,–
CCC(C)CCCC(C)(C)O (stereo not given),inactive,–
O=C(O)COCC(=O)O,inactive,–
C=CC(C)(O)CC/C=C(/C)CCC=C(C)C (stereo not given),inactive,–
Clc1ccccc1-c1nc(-c2ccncc2)no1,inactive,–
COc1ccc(/C=C/c2cc(OC)cc(=O)o2)cc1,inactive,–
O=C1c2ccccc2C(=O)c2c1ccc(O)c2O,inactive,–
CCCCCCCCCCCC(=O)OCC,inactive,–
CCN(CCCCOC(=O)c1ccc(OC)c(OC)c1)C(C)Cc1ccc(OC)cc1 (stereo not given),inactive,–
CC1=CC(=C(c2ccc(N)cc2)c2ccc(N)cc2)C=CC1=N,–,-13.7% [at 8.39 µM]
NC(=O)c1ccccc1,inactive,–
O=C1c2ccccc2C(=O)C1c1ccc2cc(S(=O)(=O)O)cc(S(=O)(=O)O)c2n1,52.5 µM (active),–
Cc1c(N=C=O)cccc1N=C=O,inactive,–
CC(C)=CCC/C(C)=C/C=N/O,inactive,–
CCCCCCCCC(=O)OCC(C)OC(=O)CCCCCCCC (stereo not given),inactive,–
O=[N+]([O-])c1cccc(I)c1,inactive,–

Structure (SMILES),Potency,"activity change, negative = cytotoxicity"
O=C(Nc1ccc2c(c1)Cc1ccccc1-2)C(F)(F)F,inactive,–
CC1=C(C)C(=O)C(C(CCCCCC(=O)O)c2ccccc2)=C(C)C1=O (stereo not given),inactive,–
CC(CCl)OC(C)CCl (stereo not given),inactive,–
CC(C)(Cc1c[nH]c2ccccc12)NCC(O)COc1ccccc1C#N (stereo not given),inactive,–
Clc1nc2ccccc2nc1Cl,inactive,–
CC1(C)C(=O)NC(=O)N1CO,inactive,–
CC(C)=CCCC(C)C=O (stereo not given),inactive,–
CC(=O)OCC(=O)[C@@]1(O)CC[C@H]2[C@@H]3CCC4=CC(=O)C=C[C@]4(C)[C@@]3(F)[C@@H](O)C[C@@]21C,inactive,–
CCc1ccc2c(c1)C(=O)c1ccccc1C2=O,inactive,–
CC/C=C\CCO,inactive,–
N#C[C@@H]1CC(F)(F)CN1C(=O)CNC1CC2CCC(C1)N2c1ncccn1 (stereo not given in full),inactive,–
CC(C)(C)c1ccc(CCC=O)cc1,inactive,–
CCN(CC)CC(=O)OCC(=O)[C@@]1(O)CC[C@H]2[C@@H]3CCC4=CC(=O)CC[C@]4(C)[C@H]3[C@@H](O)C[C@@]21C,inactive,–
O=C(O)c1cc(C(=O)O)cc([N+](=O)[O-])c1,inactive,–
COc1ccc(CN(CCN(C)C)c2ncccn2)cc1,inactive,–
O=C(NC1CCN(CCc2c[nH]c3ccccc23)CC1)c1ccccc1,inactive,–
CCCCCCCCCCCCN1CCOCC1,inactive,–
CC(=O)Nc1ccccc1O,inactive,–
O=C(O)c1ccc2cc(O)ccc2c1,inactive,–
C=CC(=O)OCCCCCCCCCC,inactive,–

# Source: PubChem BioAssay (Tox21)
